Source: PubChem
Hits are enriched below; roughly 11% of the tested compounds scored in any of these assays.
HP1b chromo inh: HTS for Inhibitors of HP1-beta Chromodomain Interactions with Methylated Histone Tails. AlphaScreen HP1-beta / biotin-H3K9me3 peptide binding. Chromobox protein homolog 1 (Homo sapiens), P83916. Potency, µM (highest dose often 114 µM), inactives show at the highest dose activity change, negative = inhibition, hits mostly inhibitors. 0.56% of 390,000 active. AID 540317, 2011; note: nearly all actives have a fitted effect of over 70% in size
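HP1-beta protein (50 nM final) preincubated 30 min at room temperature with biotinylated H3(1-18)K9me3 peptide (50 nM) in PBS pH 7.4, 0.01% Tween-20, then compound added for 30 min. AlphaScreen streptavidin donor/nickel chelate acceptor beads (10 ug/mL final), 30 min dark, luminescence read.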
L3MBTL1 inh: qHTS Assay for the Inhibitors of L3MBTL1. 0.66% of 230,000 active. AlphaScreen L3MBTL1–H3K9me1 peptide binding. Lethal(3)malignant brain tumor-like protein 1 (Homo sapiens), Q9Y468. Potency, µM (titrated, usually from 57.1 µM), for inactives: at the top dose activity, negative = inhibition, most hits filed as inhibitors; note: % is set by controls: 0 for no effect and ±100 for the full control effect; nearly all actives have a fitted effect of over 60% in size
Target sequence (Q9Y468 whole entry, looked up): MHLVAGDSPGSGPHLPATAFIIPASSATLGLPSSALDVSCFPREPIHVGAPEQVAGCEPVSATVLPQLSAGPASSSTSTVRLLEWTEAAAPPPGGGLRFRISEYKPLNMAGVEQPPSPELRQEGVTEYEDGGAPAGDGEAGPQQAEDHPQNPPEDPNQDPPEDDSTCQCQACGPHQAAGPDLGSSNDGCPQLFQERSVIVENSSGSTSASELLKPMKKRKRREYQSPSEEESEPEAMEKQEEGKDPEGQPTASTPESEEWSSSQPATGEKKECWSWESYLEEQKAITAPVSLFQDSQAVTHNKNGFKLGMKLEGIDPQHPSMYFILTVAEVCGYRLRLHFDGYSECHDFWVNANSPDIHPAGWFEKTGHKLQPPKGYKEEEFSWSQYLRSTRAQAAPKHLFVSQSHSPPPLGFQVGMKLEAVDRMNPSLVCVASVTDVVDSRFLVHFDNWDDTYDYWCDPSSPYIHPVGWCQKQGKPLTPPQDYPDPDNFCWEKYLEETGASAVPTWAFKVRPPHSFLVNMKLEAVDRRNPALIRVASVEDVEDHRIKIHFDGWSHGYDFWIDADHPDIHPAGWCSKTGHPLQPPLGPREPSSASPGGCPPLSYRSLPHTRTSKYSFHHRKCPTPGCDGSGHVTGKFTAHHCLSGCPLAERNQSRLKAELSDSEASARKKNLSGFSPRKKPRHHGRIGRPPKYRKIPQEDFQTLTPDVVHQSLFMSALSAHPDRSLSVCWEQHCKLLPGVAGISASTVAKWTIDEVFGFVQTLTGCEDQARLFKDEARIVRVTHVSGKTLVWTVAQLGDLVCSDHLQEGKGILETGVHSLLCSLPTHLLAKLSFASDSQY
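L3MBTL1 (50 nM) pre-complexed 30 min with biotinylated H3(1-15)K9me1 peptide (75 nM), then compounds added for 30 min at room temperature; AlphaScreen streptavidin donor/nickel chelate acceptor beads (10 ug/mL final) read after 30 min dark incubation.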
JMJD2A Tudor inh: qHTS Assay for Inhibitors of JMJD2A-Tudor Domain | AlphaScreen JMJD2A-Tudor / H3K4me3 peptide binding | Potency, µM (doses to about 114 µM), inactives show at the top dose activity change, negative = inhibition, most hits filed as inhibitors | 4.4% of 390,000 active; note: % is set by controls: 0 for no effect and ±100 for the full control effect; nearly all actives have a fitted effect of over 50% in size
BAZ2B block: qHTS Assay for Inhibitors of BAZ2B; 4.4% of 360,000 active; Potency, µM (titrated, usually from 114 µM), for inactives: top-dose activity change, negative = inhibition, actives largely listed as inhibitors; Bromodomain adjacent to zinc finger domain protein 2B (Homo sapiens), Q9UIF8; AlphaScreen BAZ2B-H3K14Ac peptide displacement; note: % is set by controls: 0 for no effect and ±100 for the full control effect; nearly all actives have a fitted effect of over 60% in size
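Protein-peptide AlphaScreen: BAZ2B 50 nM, b-H3K14Ac 50 nM, 1x PBS pH 7.4 + 0.01% Tween-20. Preincubation 30 min RT; cpd 30 min RT (top 110 uM); beads 20 min RT, light-protected.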
G9a inh: qHTS Assay for Inhibitors of Histone Lysine Methyltransferase G9a | Potency, µM (doses to about 102 µM), inactives show at the top dose activity, negative = inhibition, hits mostly inhibitors | 8.8% of 350,000 active | Histone-lysine N-methyltransferase EHMT2 (Homo sapiens), Q96KQ7 | AID 504332, 2011 | G9a H3K9 monomethylation, AlphaScreen, 2 h; note: % is set by controls: 0 for no effect and ±100 for the full control effect; nearly all actives have a fitted effect of over 75% in size
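Step 1: enzyme (final 20 nM) with compound, 15 min RT. Step 2: substrate peptide 500 nM and SAM 20 uM, 2 h RT. Step 3: anti-H3K9me1 antibody and AlphaScreen beads, 10 min, then plate read.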
The depositor's hits bear a star; ? = inconclusive; / = not tested or not shown; ! = a repeat was not active; [ ] = remark or other dose. Calls come from the whole dose curve; as a rule, active = well fitted inhibition curve with a large enough effect; inconclusive = small, poorly fitted or top-dose-only effect; inactive = no such curve, though single readings can be large or run the other way. Potency is the fitted concentration of half-maximal effect.

SMILES	HP1b chromo inh	L3MBTL1 inh	JMJD2A Tudor inh	BAZ2B block	G9a inh
O=C(Nc1ccccc1)c1cccc(S(=O)(=O)N2CCCCC2)c1	34.6%	3.1%	-2.1%	5.0%	?
Clc1ccccc1CN1CCN(/N=C/c2ccncc2)CC1	-5.9%	?	?	44.7µM*	44.7µM*
CCOC(=O)c1c(N2C(=O)CC(Sc3ccccc3C(=O)O)C2=O)sc2c1CCCC2 (stereo not given)	7.7%	1.0%	?	50.1µM*	/
COc1ccc(C(=O)NCc2nnnn2-c2ccc(C)c(C)c2)cc1	17.8%[57 µM]	/	-15.3%	9.3%	9.6%[59 µM]
c1ccc(-c2ccc3ccccc3n2)cc1	88.5%	/	48.3%	/	/
O=C(NCc1ccc(F)cc1)c1ccc(CS(=O)(=O)c2ccc(Cl)cc2)o1	56.5%	/	-0.3%	-7.1%	-0.7%[59 µM]
CN1CCN(/N=C/c2ccc(-c3ccc([N+](=O)[O-])cc3Cl)o2)CC1	?	?	56.2µM*	28.2µM*	25.1µM*
COc1ccccc1C(=O)Oc1c(Sc2ccccc2)c(C)nn1-c1ccccc1	91.0%	/	28.3%	26.2%	-27.7%[59 µM]
Cc1cc2c(c(C)c1Cl)C(c1ccc3c(c1)OCO3)CC(O)(c1ccccc1)O2 (stereo not given)	17.6%	/	-35.2%	/	/
Cc1ccc(C(C)C)c(OCCNCCc2ccccc2)c1	?	-9.8%	25.1µM*	?	/
O=C(CN1C(=O)c2cccnc2Oc2ccc(Cl)cc21)Nc1cccc(C(F)(F)F)c1	38.7%	/	-11.2%	-2.4%	1.1%[59 µM]
O=C(O)CSc1cccc2cccnc12	8.7%	-4.3%	8.2%	?	14.1µM*!
CCN(CC)c1cc2c(cc1F)c(=O)c(S(=O)(=O)c1ccc(OC)cc1)cn2Cc1ccccc1	24.8%	/	-1.7%	1.0%	-13.1%[59 µM]
CCN(CC)C(=O)c1[nH]cnc1C(=O)Nc1ccc(Cl)cc1	36.8%	-3.5%	-32.9%	50.1µM*	-2.9%[0.501 µM]
CN(C(=O)c1cccc(C#N)c1)c1nnc(-c2ccncc2)s1	45.9%	0.1%	-4.8%	-1.3%	?
OC(CNc1ccccc1)Cn1ccc2ccccc21 (stereo not given)	?	-23.9%	3.98µM*	35.5µM*	31.6µM*
COc1ccccc1-n1c(=O)c(C#N)c(-c2ccc([N+](=O)[O-])cc2)c2cc(C(=O)c3cc(F)ccc3O)cnc21	16.5%	-17.5%	-35.0%	?	?
Cc1ccc(NC(=O)N2CCC(NC(=O)c3cccc(C)c3)CC2)cc1	?	/	39.8µM*	50.1µM*	7.94µM*
CC(=O)c1ccc(N2C(=O)[C@@H]3[C@H](C2=O)[C@H]2c4ccccc4C=NN2[C@@H]3C(C)=O)cc1	31.0%	/	-15.2%	13.5%	/
CC(C)c1nc(NCCO)c2nnn(Cc3ccccc3)c2n1	18.0%	8.1%	-3.0%	-13.9%	12.9%[0.501 µM]
O=C(c1ccc([N+](=O)[O-])cc1)N1CCOCC1	2.0%	/	-6.2%	/	/
COc1ccc(-c2cc(C(C)=O)c(C)n2CCC(=O)NCc2ccc(F)cc2)cc1	33.5%	/	-17.0%	79.4µM*	?
O=C1S/C(=C\c2ccc(N3CCOCC3)o2)C(=O)N1Cc1ccc(F)cc1	-7.6%	-3.1%	?	-30.8%	?
O=[N+]([O-])c1cccc(/C=N/NC2=NCCCCC2)c1	44.7%	-0.2%	-6.4%	0.6%	1.4%[59 µM]
CC(=O)c1sc(C(=O)O)c(-c2ccco2)c1-c1ccco1	19.0%	?	-24.6%	-12.5%	/
SMILES	HP1b chromo inh	L3MBTL1 inh	JMJD2A Tudor inh	BAZ2B block	G9a inh
COc1ccc(CN2CCN(Cc3c[nH]c4ccccc34)CC2)cc1	35.5µM*	/	0.794µM*	20µM*	?
CCOCc1[nH]c(=S)[nH]c(=O)c1Cc1ccc(OC(C)C)cc1	6.4%	-14.0%	-32.6%	-24.7%	50.1µM*
COc1ccccc1/C=C/C(=O)c1cc(Br)ccc1OC(=O)c1ccco1	-30.3%	/	56.2µM*	/	/
Cc1ccc(-c2c(C(=O)O)c(C(=O)O)c3n2CCC3)cc1	26.8%	9.1%	?	-26.5%	?
O=c1ccc(-c2n[nH]c(=S)n2-c2ccc(F)c(Cl)c2)n[nH]1	15.8%	1.1%	35.5µM*	?	3.16µM*
O=[N+]([O-])c1cc(-c2ccc(/C=N/n3cnnc3)o2)ccc1Cl	15.8%	-1.1%	-22.3%	-8.8%	/
COc1ccc(Cl)c2c1[nH]c1nc(SCc3ccccn3)nnc12	16.3%	/	-15.1%	-25.4%	2µM*
Cc1ccc(CSCCC(=O)NCc2ccc(F)cc2Cl)cc1	41.0%	/	4.6%	20.1%	-2.5%[59 µM]
COc1ccc(C(C(=O)NC2CCCCC2)N(Cc2cccnc2)C(=O)c2snc(C(N)=O)c2N)cc1 (stereo not given)	28.7%	/	-5.0%	-0.2%	12.4%[59 µM]
O=C(CCn1c(=O)oc2ccccc21)NCCCN1CCOCC1	17.0%	/	-8.4%	1.2%	2.9%[59 µM]
CCOC(=O)c1c(CSc2ccccc2)n(C)c2ccc(O)cc12	14.3%	/	-12.0%	1.0%	35.5µM*
O=C(CSc1ccccc1)NC1CCCCCC1	32.5%	/	-0.6%	-1.6%	87.3%
CCCCCCSc1nnc2[nH]c(=O)cc(N)n12	17.8%	-4.3%	-34.6%	1.3%	1.3%[59 µM]
Cc1ccc(S(=O)(=O)CS(=O)(=O)c2ccc(C)cc2)cc1	52.1%	/	-2.8%	/	/
COc1ccc(C(C)(C)C)cc1NC(=O)CNc1cccc2ccccc12	?	-14.7%	44.7µM*	?	?
CS(=O)(=O)Nc1cccc(-c2ccc3ncnc(NCc4cccs4)c3c2)c1	/	/	/	/	0.0%[0.501 µM]
O=C(COc1ccccc1F)N1N=C(c2cccs2)CC1c1ccco1 (stereo not given)	-24.5%	-28.3%	14.1µM*	?	50.1µM*
CCOc1ccccc1CNC(=O)c1cc2cc(S(=O)(=O)N3CCCCC3)ccc2n1C	22.2%[57 µM]	/	-16.2%	2.9%	-3.4%[59 µM]
Cc1ccc(-n2c(SCC(=O)Nc3ccc4c(c3)OCO4)nnc2-c2cccs2)cc1	30.3%	0.4%	56.2µM*	11.1%	?
O=S(=O)(Nc1nc2ccccc2nc1N1CCN(c2ccccc2)CC1)c1ccc(F)cc1	-16.7%	-3.6%	?	?	50.1µM*
Cc1cc(C(=O)O)ccc1-c1ccc(/C=C2\SC(=O)N(CC(=O)Nc3ccc4c(c3)OCO4)C2=O)o1	/	/	/	17.8µM*	-1.5%[0.501 µM]
